Only some compounds are listed: those with a hit (about 11% of all), similar ones and a draw of the others.
G9a block: qHTS Assay for Inhibitors of Histone Lysine Methyltransferase G9a; Histone-lysine N-methyltransferase EHMT2 (Homo sapiens), Q96KQ7; G9a H3K9 monomethylation, AlphaScreen, 2 h; Potency, µM (titrated, usually from 102 µM), hits mostly inhibitors; 350,000 tested, 8.8% active; AID 504332, 2011; also: nearly all actives have a fitted effect of over 75% in size
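AlphaScreen read-out: biotin-H3K9 peptide (500 nM) methylation by 20 nM enzyme with 20 uM SAM, 2 h at room temperature after 15 min compound preincubation; anti-monomethyl H3K9 antibody plus donor/acceptor beads, 10 min dark.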
HP1b chromo inh: HTS for Inhibitors of HP1-beta Chromodomain Interactions with Methylated Histone Tails; Chromobox protein homolog 1 (Homo sapiens), P83916; AlphaScreen HP1-beta / biotin-H3K9me3 peptide binding; Potency, µM (top dose mostly 114 µM), usual class: inhibitors; 390,000 tested, 0.56% active; also: nearly all actives have a fitted effect of over 70% in size
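Compound inhibition of the preformed complex between 50 nM HP1-beta and 50 nM biotinylated H3K9me3 peptide was read by AlphaScreen. Buffer was PBS pH 7.4 with 0.01% Tween-20. Incubations ran 30 min at room temperature, with 10 ug/mL donor/acceptor beads.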
PI5P4K alpha inh: qHTS for Inhibitors of phosphatidylinositol 5-phosphate 4-kinase (PI5P4K); PI5P4Kalpha enzyme, ADP-Glo luminescence, 60 min; active compounds read low; Phosphatidylinositol 5-phosphate 4-kinase type-2 alpha (Homo sapiens), P48426; 330,000 tested, 1.2% active; max response, %; active = max response of -50% or lower; inconclusive = between -30% and -50%; inactive = -30% or higher; also: value at the top dose of about 77 µM
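Enzyme plus substrate dispensed, test compounds pinned in, then ATP (5 microM final) added. After 60 min at RT, ADP-Glo reagent 1 for 45 min and reagent 2 for 30 min preceded luminescence imaging.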
JMJD2A Tudor inh: qHTS Assay for Inhibitors of JMJD2A-Tudor Domain; Lysine-specific demethylase 4A (Homo sapiens), O75164; AlphaScreen JMJD2A-Tudor / H3K4me3 peptide binding; Potency, µM (highest dose often 114 µM), most hits filed as inhibitors; 390,000 tested, 4.4% active; AID 504339, 2011; also: nearly all actives have a fitted effect of over 50% in size
L3MBTL1 block: qHTS Assay for the Inhibitors of L3MBTL1; AlphaScreen L3MBTL1–H3K9me1 peptide binding; Potency, µM (titrated, usually from 57.1 µM), hits mostly inhibitors; 230,000 tested, 0.66% active; also: nearly all actives have a fitted effect of over 60% in size
Target sequence (Q9Y468 whole entry, looked up): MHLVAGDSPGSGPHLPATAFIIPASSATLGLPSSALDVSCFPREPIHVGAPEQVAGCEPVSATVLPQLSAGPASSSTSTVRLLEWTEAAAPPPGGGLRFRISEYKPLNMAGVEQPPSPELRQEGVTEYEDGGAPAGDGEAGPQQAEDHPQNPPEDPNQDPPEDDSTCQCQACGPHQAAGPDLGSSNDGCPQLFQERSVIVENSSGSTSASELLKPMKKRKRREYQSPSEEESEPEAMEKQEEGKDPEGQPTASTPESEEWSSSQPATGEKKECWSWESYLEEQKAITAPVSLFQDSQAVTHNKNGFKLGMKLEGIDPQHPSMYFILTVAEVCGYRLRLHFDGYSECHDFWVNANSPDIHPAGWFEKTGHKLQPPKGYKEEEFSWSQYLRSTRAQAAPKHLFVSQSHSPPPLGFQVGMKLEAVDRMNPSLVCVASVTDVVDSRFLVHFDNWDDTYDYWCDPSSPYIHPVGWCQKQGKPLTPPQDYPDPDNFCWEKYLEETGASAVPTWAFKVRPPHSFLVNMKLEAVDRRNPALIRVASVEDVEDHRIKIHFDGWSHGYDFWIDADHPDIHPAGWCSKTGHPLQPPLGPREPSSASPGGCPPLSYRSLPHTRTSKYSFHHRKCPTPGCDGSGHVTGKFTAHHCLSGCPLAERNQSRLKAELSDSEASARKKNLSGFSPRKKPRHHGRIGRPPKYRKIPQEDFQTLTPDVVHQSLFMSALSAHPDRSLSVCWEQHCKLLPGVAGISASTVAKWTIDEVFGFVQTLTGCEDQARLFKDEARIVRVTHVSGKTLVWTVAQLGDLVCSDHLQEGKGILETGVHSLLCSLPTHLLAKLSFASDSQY
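AlphaScreen assay: L3MBTL1 (50 nM final) was preincubated 30 min at room temperature with biotinylated H3(1-15)K9me1 peptide (75 nM final), then 30 min with library compounds; streptavidin donor and nickel chelate acceptor beads (10 ug/mL final) added, 30 min dark.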
BAZ2B block: qHTS Assay for Inhibitors of BAZ2B. 360,000 tested, 4.4% active. Bromodomain adjacent to zinc finger domain protein 2B (Homo sapiens), Q9UIF8. AlphaScreen BAZ2B-H3K14Ac peptide displacement. Potency, µM (titrated, usually from 114 µM), actives largely listed as inhibitors; also: nearly all actives have a fitted effect of over 60% in size
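Compounds, titrated to a top concentration of 110 uM, were incubated 30 min at room temperature with preformed BAZ2B/acetyl-K14 H3 peptide complex (50 nM each). Proximity signal was measured by AlphaScreen after 20 min with beads.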
A number is an active result; 0 = inactive; ? = inconclusive; - = no result given; [ ] = dose if it differs, or a comment. Unless noted, calls follow the shape of the dose curve; as a rule, active = well fitted inhibition curve with a large enough effect; inconclusive = small, poorly fitted or top-dose-only effect; inactive = no such curve, though single readings can be large or run the other way.

SMILES	G9a block	HP1b chromo inh	PI5P4K alpha inh	JMJD2A Tudor inh	L3MBTL1 block	BAZ2B block
CNC1=CN(O)C(c2ccccc2)=c2cc(Cl)ccc2=N1	0[2.33 µM]	-	-	-	-	-
COc1ccc(CN2CCCCCC2)cc1OC	-	0	0	?	-	-
COc1cccc(Nc2nc3cc(Cl)c(Cl)cc3nc2-n2nc(C)cc2C)c1	0	0	-	0	-	0
O=C(Nc1cccc(CNCCc2c[nH]c3ccccc23)c1)c1ccccc1Cl	28µM	0	0	45µM	-	50µM
N#Cc1cccc(-c2nc3cnc(N4CCOCC4)nc3n(C3CC3)c2=O)c1	0[0.501 µM]	-	-	-	-	-
Cc1ccc(S(=O)(=O)c2cc3cc(C(=O)Nc4ccc(C)cc4C)ccc3oc2=O)cc1	0	0	-	0	-	0
CN(C)c1cccc(N=C2C=C(N3CCOCC3)CC(C)(C)C2)c1	3.16µM	0	0	50.1µM	0	0
O=C(NCc1ccccc1Cl)C1CCCN(c2ncnc3onc(-c4ccc(F)cc4)c23)C1 (stereo not drawn)	0	0	-	0	-	0
Cc1c(Br)cc(C(=O)NCc2ccco2)c(C)c1C	?	0	?	0	-	56µM
O=C(Cc1c(F)cccc1Cl)NNC(=S)Nc1ccc(S(=O)(=O)Nc2ncccn2)cc1	28µM	0	0	0	-	0
N#Cc1nc(COc2ccc(-c3ccccc3)cc2)oc1N1CCC(C(N)=O)CC1	-	0	-	0	-	-
CSc1nc2nc3c(cc2c(=O)n1-c1ccccc1)COC(C)(C)C3	50µM	0	0	0	0	0
O=C(O)C1Cc2ccccc2CN1S(=O)(=O)/C=C/c1ccccc1 (stereo not drawn)	14µM	0	0	0	0	79µM
CCn1c(N)c(C(=O)NCc2cccnc2)sc1=S	0	0	0	0	0	0
Cc1ccccc1-c1nc(CNC(=O)Nc2ccccc2)c(C)o1	0	0	-	0	-	0
CCc1ccc(S(=O)(=O)c2c(C(=O)c3ccc(C)c(C)c3)cnc3ccccc23)cc1	?	0	-	0	-	0
COC(=O)c1cc2occc2n1Cc1nc(-c2cccc(Br)c2)oc1C	0	0	-	0	-	0
CCOC(=O)c1[nH]c(C)c(C(=O)N2CCc3c([nH]c4ccccc34)C2c2ccccn2)c1C (stereo not drawn)	0[0.501 µM]	0	0	?	?	50.1µM
Cc1cc(-n2c(C)cc(C(=O)COc3cccnc3[N+](=O)[O-])c2C)no1	40µM	0	0	0	0	?
Brc1cccc(-c2nnc3sc(CNCc4ccco4)cn23)c1	45µM	0	0	0	0	0
C=CCNC(=O)NC(=O)COC(=O)/C=C/c1cccc([N+](=O)[O-])c1	0	0	-83	0	0	0
C=CCS/C(N)=N\N=C\c1cc(Br)cc([N+](=O)[O-])c1O	50µM	0	0	0	0	?
CC(=O)N1c2ccc(S(=O)(=O)N3CCN(c4ccc(C)cc4C)CC3)cc2CC1C (stereo not drawn)	0	0	-	0	-	0
Cc1cc(C)n2nc(C(=O)OCC(=O)c3ccc(F)cc3)nc2n1	56.2µM	0	0	0	0	0
O=C(c1cccn1-c1nnc(N2CCCC2)s1)N1CCN(c2ccc(F)cc2)CC1	0	0	-	0	-	0
SMILES	G9a block	HP1b chromo inh	PI5P4K alpha inh	JMJD2A Tudor inh	L3MBTL1 block	BAZ2B block
C#CCOCCOCCOCCNc1nc(N2CCN(C(=O)[C@H](C(C)C)n3cc(CCO)nn3)CC2)nc(N2CCN(C(=O)[C@H](CCCCN)n3cc(CCCC)nn3)CC2)n1	28µM	0	0	0	0	?
COc1ccc(-c2ccccc2C2C3C=CCCC3(C)C(=O)N2Cc2ccccc2)cc1 (stereo not drawn)	-	0	-	0	-	-
CCNc1ncc2nc(CCc3ccccc3)c(=O)n(CCC#N)c2n1	0[0.501 µM]	-	-	-	-	-
COc1cc(/C=N/N2CCN(c3ccc(Cl)cc3)CC2)cc(OC)c1OC(C)=O	-	0	0	0	0	0
Cc1nc2c(Cl)cccc2[nH]1	56.2µM	0	0	0	-	0
Cc1ccccc1N1CC(C(=O)Nc2nnc(SCCN3CCOCC3)s2)CC1=O (stereo not drawn)	15.8µM	0	0	0	-	0
Cc1cccc(C)c1NC(=O)C1c2cccc[n+]2CC(=O)N1Cc1cccs1 (stereo not drawn)	50µM	0	0	0	-	-
Oc1c(Br)cc(Br)cc1CNc1ccccn1	0[12.7 µM]	0	0	0	0	0
NC(=O)c1sc2nc3c(c(-c4ccco4)c2c1N)CCC3	?	0	-	79.4µM	?	?
CCOc1ccccc1NC(=O)COc1coc(CN2CCc3ccccc3C2)cc1=O	0[0.501 µM]	0	0	0	0	?
Cc1c(NC(=O)COC(=O)COc2ccc(Nc3ccccc3)cc2)c(=O)n(-c2ccccc2)n1C	50µM	0	0	0	0	?

Bioassay records as filed in PubChem BioAssay.
